Screens deposited in PubChem BioAssay by Broad Institute.
ROS inducer: raises reactive oxygen species in U2OS cancer cells; U2OS ROS induction, H2DCF-DA fluorescence; ROS induction (% of piperlongumine), % at 10 µM; actives 2% (n = 46,000); AID 624156; in the data active = ROS induction above about 79%, passing the limit was not always enough;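 note: 0% = DMSO vehicle median and 100% = reference compound median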
YB-1 expression: YB-1 expression inhibition. U2OS, qRT-PCR YB-1 vs CDIP delta delta Cp, 16 h; active compounds read high; zero = DMSO, each unit about twofold. delta delta Cp (YB-1 minus CDIP) (no concentration beside the values). actives 0.37% (n = 30,000);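 active = delta delta Cp rounded down to an integer at or above 3, about 3 SD of DMSO wells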;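 note: higher means less YB-1 transcript or more CDIP transcript relative to DMSO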
* hit, by the source's call. Hits are enriched below; roughly 2.3% of the tested compounds scored in any of these assays.

Results for COc1ccc(S(=O)(=O)Nc2ccc3c(c2)CC(=O)N([C@H](C)CO)C[C@@H](C)[C@@H](CN(C)S(=O)(=O)c2c(C)noc2C)O3)cc1 ?
ROS inducer: 88.9*; YB-1 expression: -0.116

How did CN(C)CCN(C(=O)C1CCCCC1)c1nc2ccc(Br)cc2s1 do in these assays?
ROS inducer: 94.5*

How did COc1ccc(/C=C2\SC(N)=NC2=O)cc1O do in these assays?
ROS inducer: 0.4

What do the screens show for `Cc1cc(=O)[nH]c(SCCCOc2ccccc2Cl)n1`?
ROS inducer: 11.8

Results for COc1ccc(-n2c(-c3cccc(OC)c3)csc2=NCc2cccnc2)cc1 ?
ROS inducer: 115.9*; YB-1 expression: 0.338

What do the screens show for `COc1ccc(S(=O)(=O)Nc2ccc3c(c2)CC(=O)N([C@H](C)CO)C[C@@H](C)[C@@H](CN(C)CC2CC2)O3)cc1`?
ROS inducer: 2.5; YB-1 expression: -0.593

How did C[C@H](CO)N1C[C@H](C)[C@H](CN(C)C(=O)Nc2ccc3c(c2)OCO3)Oc2ncc(/C=C/c3ccccc3)cc2C1=O do in these assays?
ROS inducer: 119.8*; YB-1 expression: 0.451

What do the screens show for `CCc1ccc2nc(N3CCC(C(=O)NC4CCCCC4)CC3)sc2c1`?
ROS inducer: 18.3

Results for C[C@@H]1CN([C@@H](C)CO)C(=O)c2cccc(NC(=O)CCCCCC(=O)Nc3ccccc3N)c2O[C@@H]1CN(C)Cc1ccccc1 ?
ROS inducer: 2.8; YB-1 expression: -0.00569

Results for CN1C(=O)/C(=C\c2ccncc2)SC1=S ?
ROS inducer: 40.7

Results for COc1ccc2c(Sc3ccccc3)c(C(=O)NC3CCCC3)[nH]c2c1 ?
ROS inducer: -8.2

Results for CCOC(=O)CN1C(=O)S/C(=C/c2ccc3c(c2)n(C)c(=O)n3C)C1=O ?
ROS inducer: 0.4

How did COc1ccc(CN(C)C[C@@H]2OCCCC[C@@H](C)Oc3ccc(NS(=O)(=O)c4ccc(OC)cc4)cc3C(=O)N([C@H](C)CO)C[C@@H]2C)cc1 do in these assays?
ROS inducer: 172.1*; YB-1 expression: 0.329

Results for CC1C/C(=C/c2cccn2C)C(=O)/C(=C/c2cccn2C)C1 (configuration not stated) ?
ROS inducer: 260.8*

What do the screens show for `Cc1ccc(OC(=O)c2cc(S(=O)(=O)N3CCCC3)ccc2C)cc1C`?
ROS inducer: 4.3

How did C[C@@H]1CN([C@H](C)CO)C(=O)Cc2cc(NC(=O)C3CCCCC3)ccc2O[C@@H]1CN(C)Cc1ccc2c(c1)OCO2 do in these assays?
ROS inducer: 141.2*; YB-1 expression: 0.606

How did CC1CCCC2OC2C(=O)c2c(O)cc(O)cc2CC(=O)O1 (configuration not stated) do in these assays?
ROS inducer: -6.3; YB-1 expression: 0.224

Results for Cc1nc(S(=O)(=O)NCCNc2ccc(-c3ccc(F)cc3)nn2)cn1C ?
ROS inducer: 0.8

How did C[C@H](CO)N1C[C@H](C)[C@H](CN(C)Cc2ccc(Cl)c(Cl)c2)Oc2ccc(NC(=O)C3CC3)cc2CC1=O do in these assays?
ROS inducer: 6.3; YB-1 expression: 0.395

Results for CS(=NC(=O)Nc1ccc(Cl)cc1)c1sc(Cl)c2c1C(=O)CCC2 (configuration not stated) ?
ROS inducer: 18.4; YB-1 expression: -0.173

Results for C[C@H](CO)N1C[C@H](C)[C@H](CN(C)Cc2ccccc2)Oc2ncc(-c3cc4ccccc4o3)cc2C1=O ?
ROS inducer: 62.0; YB-1 expression: 0.153

How did C[C@H](CO)N1C[C@H](C)[C@H](CN(C)Cc2cccc(C(F)(F)F)c2)Oc2ncc(-c3cccc(F)c3)cc2C1=O do in these assays?
ROS inducer: 49.3; YB-1 expression: 0.115

Results for CC1CC(C)CN(S(=O)(=O)c2ccc(F)c(C(=O)Nc3cccc(F)c3)c2)C1 (configuration not stated) ?
ROS inducer: 5.4

Results for C[C@H](CO)N1C[C@H](C)[C@H](CN(C)S(C)(=O)=O)Oc2c(NC(=O)c3cnccn3)cccc2C1=O ?
ROS inducer: -8.1; YB-1 expression: 4.68*

Results for Cc1cc(C)c(OCC(=O)Nc2cc(-c3nc4ncccc4o3)ccc2C)c(Cl)c1 ?
ROS inducer: -2.6

What do the screens show for `Cc1noc(C)c1S(=O)(=O)Nc1ccc2c(c1)CC(=O)N([C@@H](C)CO)C[C@H](C)[C@H](CN(C)CC1CCCCC1)O2`?
ROS inducer: 0.3; YB-1 expression: 0.00781

Results for Cc1ccc(-c2cc(C(F)(F)F)n3nc(C(=O)NCc4ccco4)cc3n2)cc1 ?
ROS inducer: 38.7

How did CCOc1ccccc1C(=O)NCCc1cn2ccc(C)cc2n1 do in these assays?
ROS inducer: -12.3

How did CCCn1c2ccccc2c2nnc(SCCC(=O)O)nc21 do in these assays?
ROS inducer: 44.3

Results for CC(C)CCNC(=O)Cn1c(SCc2c(F)cccc2Cl)nc2ccncc21 ?
ROS inducer: 4.8

Results for C[C@H](CO)N1C[C@H](C)[C@H](CN(C)C(=O)Nc2ccc(F)cc2)Oc2ccc(NS(=O)(=O)c3ccc(Cl)cc3)cc2CC1=O ?
ROS inducer: 88.8*; YB-1 expression: -0.00925

Results for Cn1c(SCc2nc(-c3ccc(Br)cc3)no2)nnc1-c1ccco1 ?
ROS inducer: 6.1

How did CC1CCC/C=C/C(=O)c2c(O)cc(O)cc2CC(=O)O1 (configuration not stated) do in these assays?
ROS inducer: 90.8*; YB-1 expression: 0.201

What do the screens show for `C=CCn1c(SCC(=O)O)nnc1-c1ccc2c(c1)OCO2`?
ROS inducer: -6.0

What do the screens show for `Cc1ccc(-c2ccc(=O)n(CC(=O)NC3CCCC3)n2)cc1`?
ROS inducer: 8.4

Results for COc1ccc(CN(C)C[C@H]2Oc3ccc(NC(=O)c4ccncc4)cc3C(=O)N([C@H](C)CO)C[C@@H]2C)cc1 ?
ROS inducer: -9.1; YB-1 expression: 0.0843

How did O=C(C1=C[C@@H](c2ccc3c(c2)Cc2ccccc2-3)C[C@@H](OCc2ccc(CO)cc2)O1)N1CCN(Cc2ccc3c(c2)OCO3)CC1 do in these assays?
ROS inducer: 29.5; YB-1 expression: 0.158

What do the screens show for `O=C(CC1C(=O)N(c2ccccc2)C(=S)N1CCc1ccc(F)cc1)Nc1ccc(F)cc1` (configuration not stated)?
ROS inducer: -4.1

Results for COCCN1C(=O)/C(=C/c2cn(CC(=O)OC)c3ccccc23)C(=O)N(c2ccccc2)C1=O ?
ROS inducer: 93.0*; YB-1 expression: 0.0336

What do the screens show for `C=CCNC(=O)[C@H]1[C@@H]2C(=O)O[C@@H](c3ccccc3)[C@@H](c3ccccc3)N2[C@@H](c2ccc(O)cc2)[C@]12C(=O)Nc1ccc(C#CCCO)cc12`?
ROS inducer: -11.5; YB-1 expression: 0.111

What do the screens show for `C=CCOC(=O)[C@H]1[C@@H]2C(=O)O[C@@H](c3ccccc3)[C@@H](c3ccccc3)N2[C@@H](c2ccc(OCCOC(=O)[C@@H]3C[C@@H]4C(=O)NCC(=O)N4[C@@H]3c3ccc(O)cc3)cc2)[C@]12C(=O)Nc1ccc(I)cc12`?
ROS inducer: 9.4; YB-1 expression: -0.26
